Data: the supplement of paper PMC6555819

Columns and labels:
Assay in all cases: PBM binding z-score (relative to random genomic background probes); higher = stronger binding; sequences stand for … in GC…GCGATTGACAGCGTAGAATGAAGG
[1] = tested on: RARb homodimer (NR concentration 270 nM)
How it was run: (§1)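 Each nuclear receptor dimer, without ligand, was incubated for 1 h on custom Agilent 4×180K protein-binding microarrays. Binding was detected with antibodies against each partner (one per run), and scanned fluorescence was regression-normalized. The binding z-scores are referenced to random human genomic background probes.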

[2] = tested on: RARg:RXRa (NR concentration 270 nM, RXRa partner concentration 90 nM)
How it was run: as §1

[3] = tested on: RARg homodimer (NR concentration 270 nM)
How it was run: as §1

[4] = tested on: RXRa DBDmut IVT, anti-RXR (DBD mutation: RXRa K156A/R161A, NR concentration 90 nM)
How it was run: as §1

[5] = tested on: RXRa homodimer (NR concentration 180 nM)
How it was run: as §1

[6] = tested on: THRa:RXRa (NR concentration 90 nM, RXRa partner concentration 90 nM)
How it was run: as §1

[7] = tested on: THRa homodimer (NR concentration 90 nM)
How it was run: as §1

[8] = tested on: VDR:RXRa (NR concentration 270 nM, RXRa partner concentration 90 nM)
How it was run: as §1

[9] = tested on: VDR homodimer (NR concentration 270 nM)
How it was run: as §1

Row | Sequence | PBM binding z-score [1] | PBM binding z-score [2] | PBM binding z-score [3] | PBM binding z-score [4] | PBM binding z-score [5] | PBM binding z-score [6] | PBM binding z-score [7] | PBM binding z-score [8] | PBM binding z-score [9]
1 | GATACAGGGTCAGCTAGAGGCCAGAGTATGGAAA | 3.39 | 6.67 | 4.67 | 1.4 | 4.36 | 3.08 | 0.503 | 3.33 | 0.622
2 | CCTTACGGGTCAATGACAGGTTATAGCATTTGGA | 3.12 | 5.64 | 4.22 | 1.9 | 4.58 | 2.59 | -0.0254 | 3.29 | 1.18
3 | TGAATGAGGTAAAAGATCAGGGAACGTGGCGTCG | -0.605 | 0.328 | 0.294 | -0.708 | 0.851 | 1.3 | -0.2 | -0.131 | -0.398
4 | TCATATAGGTAATACAGGTTAAAGTCGGCATCTA | 0.936 | 0.979 | 0.696 | 2.04 | 1.63 | 1.35 | 0.204 | 1.88 | 0.629
5 | ACTAGCAGGCAAAGGGTCACTCAAGATTAGTCCG | 3.87 | 3.98 | 3.89 | 0.88 | 4.31 | 2.58 | 0.198 | 2.98 | 1.57
6 | CAGCCTCGGTCAGGGCCAGTATAGGAGGAACGTT | 1.31 | 0.85 | 1.86 | -0.961 | -0.355 | -0.5 | -0.413 | -0.628 | -0.875
7 | CCTGCTAGGTCAATGGTCAGCCAAAGCAGCTCGC | 3.05 | 3.38 | 4.35 | 1.48 | 2.23 | 2.06 | 0.619 | 0.672 | -0.16
8 | CCAGACAGGTGAGAAGGTTACTCAGCCTCGATTA | 1.63 | 1.67 | 1.13 | 0.518 | 1 | 0.657 | 0.115 | 0.635 | 0.152
9 | TCAGATAGGTGAAGGTAACTCAGGTACGCAGTCG | 0.689 | 0.578 | 0.814 | 1.22 | 1.08 | 1.17 | 0.217 | 0.796 | 0.382
10 | CATACAGGGTCAGCTTGGCCAGAGTAGGGACGGC | 3.06 | 4.12 | 4.29 | 1.58 | 4.13 | 2.85 | 0.515 | 2.81 | 0.849
11 | CGTCCAAGGTCAAGGTCAGGGAAAGAGACTCGAA | 5.45 | 7.09 | 7.87 | 3.81 | 7.17 | 4.53 | 3.82 | 4.97 | 3.37
12 | CCTACTGGACCATCAGGTCATTGATATCAACGTT | 2.7 | 1.67 | 1.56 | 1.08 | 1.37 | 3.38 | 3.78 | 2.24 | 2.38
13 | TCATATGGGTAAAGGTGAAAGTCGAACGATATGA | 1.36 | 1.41 | 0.964 | 0.352 | 2.08 | 1.24 | -0.573 | 0.608 | -0.341
14 | TAGCCTAGGTCATTCAGAGGCCAGTATAGAAAGC | 3.33 | 5.8 | 4.01 | 1.57 | 2.87 | 3.14 | 0.653 | 2.84 | 1.14
15 | AGTCAAAGTTCACTAGGTAAAGTAAGATTCAGCT | 3.32 | 4.93 | 5.48 | 4.25 | 4.02 | 1.75 | 0.0953 | 3.34 | 3.61
16 | TGTCAAAGATCAAAGGTAACGTAAGTATCCACAC | 0.261 | 1.26 | 0.761 | -0.668 | 2.36 | 1.54 | -0.401 | 0.973 | -0.267
17 | TCAGACAGGTGAAGGTTACTCAGGTACGCAGTCG | 1.84 | 1.16 | 1.17 | 1.54 | 1.72 | 2.58 | 0.799 | 1.69 | 0.58
18 | CCTCCGAGGACAACAGGAGGTCAGAGCTGCCAGA | 3.75 | 3.41 | 3.21 | 0.726 | 2.02 | 3.58 | 2.36 | 2.27 | 1.61
19 | TTACCAAGGTGAGCTGAGGTCGATGATCCAACTC | 1.56 | 1.03 | 1.05 | -0.52 | 1.06 | 4.48 | 1.6 | 2.51 | 0.355
20 | CCTACTGGGCTACGAAAGGTCATTGATTCAGTGA | 4.59 | 4.54 | 4.54 | 0.401 | 5.27 | 3.44 | 0.738 | 3.71 | 2.02
21 | CGTCCAAGGTCAAGATCAGTGAAAGAGACTCGAA | 3.53 | 5.63 | 6.45 | 3.61 | 5.54 | 3.58 | 1.84 | 3.61 | 1.6
22 | CCTAGTTGGTCAAGGTCAGACACGCTATAGGTAC | 3.62 | 3.19 | 3.82 | 1.56 | 2.73 | 3.34 | 2.57 | 2.83 | 2.29
23 | ACCTACGGGTCAACGAGGTTATAGCACGCGTATA | 3.18 | 5.47 | 4.95 | 2.06 | 5.89 | 3.88 | 0.718 | 7.64 | 3.51
24 | TCGAGTATGTTAGTCGGGGCATTCAGCCAACATA | -0.183 | -0.172 | -0.574 | 0.723 | -0.06 | 0.102 | -0.431 | 0.158 | 0.226
25 | TCATATAGGTAAAAGGTGAAAGCCGGTGTGGTAA | 1.74 | 2.11 | 0.955 | 1.45 | 2.92 | 1.56 | 8.19e-05 | 1.62 | -0.0743
26 | AGTCAAAGTTCAGGGCGAGGTAACGTAAAGCACG | 3.56 | 5.13 | 4.99 | 2.95 | 3.15 | 3.64 | 1.28 | 3.27 | 2.15

Row | Sequence | PBM binding z-score [1] | PBM binding z-score [2] | PBM binding z-score [3] | PBM binding z-score [4] | PBM binding z-score [5] | PBM binding z-score [6] | PBM binding z-score [7] | PBM binding z-score [8] | PBM binding z-score [9]
27 | ATCGAAAGGTTGAAGGTGAGTATACCCACCCGAA | 0.919 | 1.45 | 1.24 | -0.0221 | 2.38 | 0.997 | -0.184 | 0.806 | 0.162
28 | TCTGCTAGGTCAGTTGGCCAGCTAACGAGCTGCC | 2.15 | 2.56 | 3.53 | 0.428 | 0.616 | 1.27 | -0.473 | -0.113 | -0.804
29 | ACAGACAGGTGACTGAAGGTAACTCAGCTGGACG | 0.000361 | 0.5 | 0.509 | -0.793 | 0.654 | 1.94 | -0.751 | -0.404 | -0.657
30 | CGTAGCAGGCCAGGGTCACTCAAGCATTTCGCTT | 2.51 | 3.02 | 2.53 | 0.749 | 3.36 | 2.84 | 1.33 | 2.59 | 1.18
31 | ACTACAGGGTCACTAGGCCAGAGTAGGTACGAAT | 3.08 | 4.68 | 4.59 | 2.54 | 4.84 | 3.33 | 0.948 | 3.76 | 1.82
32 | CCTACTGGGCCAAAAAGGTCACTGATGCCGATAA | 4.56 | 4.77 | 4.86 | 0.0179 | 4.83 | 3.07 | 0.702 | 4.5 | 1.53
33 | TCTCGTTGGTCACGGAGGTCACACACGACGGGTA | 4.68 | 4.95 | 4.91 | 0.929 | 4.39 | 3.73 | 2.29 | 5.96 | 2.98
34 | GCTAGCAAGCCATTTGGGTCACTCAATGACGGGC | 1.36 | 0.373 | 0.621 | -0.364 | 0.56 | 1.51 | 0.353 | -0.0244 | -0.322
35 | GCGACTGGGGCAAAGCAGGTTACCAGAAGGTTGG | 1.32 | 0.622 | 0.806 | -0.155 | 0.313 | 2.87 | -0.356 | 0.13 | -0.376
36 | TAGCCTAGGTCAGATCGGGACAGTATACGCTATA | 2.11 | 2.85 | 3.78 | -0.412 | 1.76 | 4.67 | 0.686 | 1.23 | -0.152
37 | CTACCAAGGTGAACACGGTCGTTGATTACTATTC | 1.24 | 0.852 | 0.843 | 0.773 | 0.777 | 2.07 | 0.961 | 3.01 | 0.015
38 | AGAACGCGGGCAATGAGTTGATAGCACGGGTGGC | -0.332 | 0.0304 | 0.194 | -0.0914 | 0.299 | -0.395 | -1.04 | 1.56 | 0.678
39 | CAAACTACGTCAAGGTCAAAGTCGGTTTGTGCCA | 4.2 | 4.46 | 4.3 | 2.66 | 4.77 | 3.96 | 3.63 | 4.45 | 4.35
40 | GCATCTAGGTAATACAAGGTGAAAGTCCGATTGT | 0.893 | 0.422 | 0.244 | -0.0985 | 0.576 | 3.63 | 1.22 | 0.32 | -0.188
41 | TAGTCTAGGTCATTGGGCCAGTATAGTACGCATC | 3.08 | 3.92 | 4.79 | 1.95 | 3.26 | 3.32 | 1.55 | 2.5 | 1.87
42 | TCATAGAGGTAATACAGGTGAAAGTCGGCATCTA | 0.233 | 0.441 | 0.488 | 1.01 | 1.16 | 1.4 | -0.345 | 1.07 | 0.0318
43 | TCATATAGGTAAATGCTAGGAGAAAGTCCGATCT | -0.501 | 0.278 | 0.46 | 1.67 | 0.597 | -0.0458 | -0.197 | 0.71 | -0.0177
44 | TGTCGGAGGACACGAAGGTCAGAGCTTTCCAGAG | 3.4 | 3.38 | 4.14 | -0.488 | 1.8 | 2.92 | 0.651 | 2.42 | 0.981
45 | TCGAGTAGGTTAGTCGGGGCGTTCAGCCAACATA | -0.146 | -0.702 | -0.632 | 0.213 | -0.538 | 0.808 | -0.254 | 1.48 | -0.484
46 | CCTACTGGGCCAAATAGGTCATTGATGCCGATAA | 2.48 | 2.17 | 2.25 | -0.057 | 2.2 | 1.67 | -0.13 | 2.51 | 0.916
47 | TCTTGTAGATCAGCAGGTTACGAAAGCTGGCCAA | 0.128 | -0.124 | -0.187 | 0.505 | 0.318 | 0.29 | -0.291 | -0.0746 | -0.293
48 | GATAGAGGGTCAAGGCCAGAGTACGCGTATTGAT | 3.47 | 4.81 | 4.67 | 1.49 | 4.38 | 2.65 | 0.388 | 3.37 | 1.59
49 | ATATGTAGGTTACTTCCGGGTCATTCAGGCTATG | 3.02 | 3.9 | 2.02 | 1.23 | 3.02 | 3.91 | 2.57 | 3.93 | 2.58
50 | CCTACAGGGCCATTCAGAGGTCATTGATCATATG | 4.27 | 5.34 | 3.29 | 1.85 | 3.85 | 3.38 | 1.34 | 4.57 | 4.16
51 | TCTCGGAGAACACGAAAGGTCAGAGCTCGACATC | 4.31 | 3.67 | 3.24 | 0.702 | 3.72 | 2.63 | 0.193 | 2.22 | 0.319
52 | ATCTCTAGGTAACCAACTTCAGTGAATGCCGAAC | 0.171 | 0.209 | 0.26 | 0.264 | 0.158 | 0.65 | 0.878 | 0.0615 | 0.195
